For assay [1], the system named is Zika virus NS2B-NS3 protease (linked construct). In words: Primary screen NINDS Rhodamine qHTS for Zika virus inhibitors (AID 1347160). Also: nearly all actives have a fitted effect of over 55% in size. In outline: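 Aprotinin served as in-plate control. Conditions: 25 nM linked NS2B-NS3, pH 8.0 Tris buffer, titrated compounds, 15 min preincubation and 15 min reaction with 1.5 microM Rhod110 substrate at room temperature.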
(In qHTS, concentration-response curves come from the screen itself.)

Assay [2] has as its target Calcium and integrin-binding protein 1 (Homo sapiens) (UniProt Q99828). In words: Primary qHTS for Identification of Calcium Integrin Binding Protein 1 (CIB1) Competitor (AID 1508620).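 Also: GST tagged CIB1 binding a fluorescein labelled alphaIIb integrin peptide tracer; top concentration of the series differs between compounds.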 A digest of the protocol: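 CIB1-GST (1 uM final) and compound incubated 15 min at room temperature before adding FITC-alphaIIb peptide tracer (100 nM final). Competition for binding read by fluorescence polarization (ex 480, em 540) after another 15 min at room temperature.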

A short description of assay [3]: Primary qHTS for inhibitors of nuclear receptor binding SET domain protein 2 (NSD2) in an isogenic RCH-ACV NSD2 p.E1099K mutant (9B) (AID 1645876). Also: potency is read from the fitted curve at half-maximal effect; nearly all actives have a fitted effect of over 70% in size.
Assay [4] in a line: Primary qHTS for inhibitors of nuclear receptor binding SET domain protein 2 (NSD2) in an RCH-ACV wild type WT cells (2C) (AID 1645877). Also: potency is read from the fitted curve at half-maximal effect; nearly all actives have a fitted effect of over 70% in size.
The target of assay [5] is Phospholipid hydroperoxide glutathione peroxidase GPX4 (Homo sapiens) (UniProt P36969). In words: Primary qHTS Assay for Inhibitors of Recombinant Selenoprotein Glutathione Peroxidase 4 (GPX4) (AID 1845192). Also: nearly all actives have a fitted effect of over 65% in size. Also: potency is read from the fitted curve at half-maximal effect. To be noted: outcome: dose series up to 50 µM unless noted. A digest of the protocol: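 NADPH consumption followed by fluorescence at 340/450 nm, t=0 and after 15 min at room temperature. Reaction started with cumene hydroperoxide (0.5 mM final) after 30 min compound–GPX4 preincubation; final 200 nM GPX4, 100 nM GR, 1 mM GSH, 0.5 mM NADPH.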

Assay [6] concerns the target Luciferin 4-monooxygenase (Photinus pyralis) (UniProt P08659). In words: Primary firefly luciferase (FLuc) qHTS assay for identification of artifact compounds. (AID 1845220). Also: nearly all actives have a fitted effect of over 60% in size. A digest of the protocol: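 FLuc 10 nM; luciferin 10 uM; ATP 10 uM; Tris-acetate pH 7.6, Mg-acetate 10 mM; 15 min RT preincubation; 5 min reaction; luminescence.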
The nature of assay [7]: Primary fluorescence-based thiol-reactive (MSTI) qHTS assay for identification of artifact compounds. (AID 1845221). Also: nearly all actives have a fitted effect of over 65% in size. Also: potency is read from the fitted curve at half-maximal effect. In outline:
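A multi-concentration qHTS design tested compounds against 4 uM MSTI, pH 7.4 phosphate-buffered saline. Plates were protected from light for 1 h at room temperature before imaging fluorescence.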

Assay [8] deals with Nanoluciferase (engineered Oplophorus gracilirostris luciferase). Kind of assay: Primary Nanoluciferase (NLuc) qHTS assay for identification of artifact compounds. (AID 1845222).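 Also: NLuc secreted into diluted conditioned medium of S16 cells.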 A digest of the protocol: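 NLuc from S16 cell medium (1:55) plus test compounds, 15 min, room temperature. Luminescence after Nano-Glo (1:100) addition, 5 min.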
Assay [9] in a line: Primary redox qHTS assay for identification of artifact compounds. (AID 1845223). A digest of the protocol: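 Redox-cycling detection via DTT (250 uM final) oxidation coupled to Amplex Red (25 uM)/HRP (250 mU/mL) in HBSS. 15 min preincubation plus 30 min after DTT, room temperature. Ex/Em 525/598 nm; 4-parameter Hill fit against DMSO and 10 uM DA3003.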
For a further assay, the system named is C33A. Kind of assay: Primary qHTS to identify gynecologic anti-cancer compounds using libraries of approved drugs and bioactive compounds (AID 1345084). Also: nearly all actives have a fitted effect of over 55% in size. To be noted: Gynecologic cancer cell panel viability, ATPlite luminescence, 48 h; series mostly up to 57.5 µM. In outline:
(§1)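 ATP-based viability (ATPlite), 1,000 cells/well, 16 h pre-incubation, 48 h compound at 37 C, 5% CO2, 15 min RT before read.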

In another assay the test system is CASKI. The description is as above. To be noted: Gynecologic cancer cell panel viability, ATPlite luminescence, 48 h; series mostly up to 57.5 µM. A digest of the protocol:
as §1
(In ATP-based viability assays light output follows the ATP content of the culture.)

A further assay concerns Es-2. The assay is described as above. To be noted: Gynecologic cancer cell panel viability, ATPlite luminescence, 48 h; series mostly up to 57.5 µM. In outline: as §1
The test system of another assay is HeLa. Described as above. To be noted: Gynecologic cancer cell panel viability, ATPlite luminescence, 48 h; series mostly up to 57.5 µM. In outline:
as §1

A further assay has as its system Hek293T. The assay is described as above. To be noted: Gynecologic cancer cell panel viability, ATPlite luminescence, 48 h, control line for the selectivity index; series mostly up to 57.5 µM. A digest of the protocol: as §1
The next assay concerns JEG-3. The description is as above. To be noted: Gynecologic cancer cell panel viability, ATPlite luminescence, 48 h; series mostly up to 57.5 µM. In outline:
as §1

The next assay deals with OV90. The assay is described as above. To be noted: Gynecologic cancer cell panel viability, ATPlite luminescence, 48 h; series mostly up to 57.5 µM. In outline:
as §1

For another assay, the system named is PA-1. The assay is described as above. To be noted: Gynecologic cancer cell panel viability, ATPlite luminescence, 48 h; series mostly up to 57.5 µM. In outline:
as §1

The next assay relates to Tov-21-G. The description is as above. To be noted: Gynecologic cancer cell panel viability, ATPlite luminescence, 48 h; series mostly up to 57.5 µM. A digest of the protocol:
as §1

Another assay deals with Tov112D. The description is as above. To be noted: Gynecologic cancer cell panel viability, ATPlite luminescence, 48 h; series mostly up to 57.5 µM. A digest of the protocol:
as §1

Assay [10] deals with Glutathione peroxidase 1 (Homo sapiens) (UniProt P07203). In words: Primary qHTS Assay for Inhibitors of Recombinant Selenoprotein Glutathione Peroxidase 1 (GPX1) (AID 1845191). Also: nearly all actives have a fitted effect of over 65% in size. A digest of the protocol: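 NADPH consumption tracked by fluorescence at 340/450 nm between t=0 and t=15 min, room temperature. Final mix: 10 nM GPX1, 100 nM glutathione reductase, 1 mM GSH, 0.5 mM NADPH, 0.5 mM cumene hydroperoxide, 0.01% BSA; 30 min compound–enzyme preincubation.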

Molecules are shown by their SMILES. Values joined by “and” are separate entries in the source; they are usually repeats but may differ in a detail not shown here. Equal entries are not always repeated. Results filed as inconclusive are left out. Active and inactive are the calls of the source. Calls follow the shape of the dose curve; as a rule, active = well fitted curve in the direction sought with a large enough effect; inconclusive = small, poorly fitted or top-dose-only effect, or another doubt; inactive = no such curve, though single readings can be large; an effect the other way counts as inactive or inconclusive.

Phospholipid hydroperoxide glutathione peroxidase GPX4 (Homo sapiens), sequence (P36969 whole entry, looked up): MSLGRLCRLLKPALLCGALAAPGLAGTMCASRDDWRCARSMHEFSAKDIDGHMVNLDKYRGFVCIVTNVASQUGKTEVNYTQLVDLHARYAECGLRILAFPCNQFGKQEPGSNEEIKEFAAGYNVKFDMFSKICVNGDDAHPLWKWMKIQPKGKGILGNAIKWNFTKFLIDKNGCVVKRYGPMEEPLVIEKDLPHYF
Calcium and integrin-binding protein 1 (Homo sapiens), sequence (Q99828 whole entry, looked up): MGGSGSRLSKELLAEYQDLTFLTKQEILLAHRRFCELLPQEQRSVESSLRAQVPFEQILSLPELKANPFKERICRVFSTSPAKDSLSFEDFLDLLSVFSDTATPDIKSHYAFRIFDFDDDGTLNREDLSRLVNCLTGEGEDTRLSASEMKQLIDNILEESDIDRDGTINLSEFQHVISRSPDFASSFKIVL
Glutathione peroxidase 1 (Homo sapiens), sequence (P07203 whole entry, looked up): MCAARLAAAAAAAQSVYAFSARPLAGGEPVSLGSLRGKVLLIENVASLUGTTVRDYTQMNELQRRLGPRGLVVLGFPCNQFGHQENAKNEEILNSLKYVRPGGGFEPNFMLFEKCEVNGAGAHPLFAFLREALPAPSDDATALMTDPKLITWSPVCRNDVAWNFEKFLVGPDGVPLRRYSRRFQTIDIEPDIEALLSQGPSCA

Take `N#CCC(C1CCCC1)n1cc(-c2ncnc3[nH]ccc23)cn1` (stereo not drawn): the Potency entry (in assay [1]; in [6]; in assay [7]; in assay [8]; in assay [9]; with C33A) was “inactive” each time. The Potency result in the assay on CASKI, in the assay on Es-2, in the assay on HeLa, in the assay on Hek293T, in the assay with JEG-3 and in the assay with OV90 was “inactive” throughout. Besides, the Potency result with PA-1, with Tov-21-G and with Tov112D was “inactive” in each case. Further, in assay [2], the result was inactive. The Potency in assay [3] was 12.9 µM (active); in assay [4], 20.5 µM (active); in [5] it was 18 µM (active).
Turning to `CCC(C)n1cc(C)c2c(C(=O)NCc3c(C)cc(C)[nH]c3=O)cc(-c3ccc(N4CCNCC4)nc3)cc21` (stereo not drawn), the Potency entry (in [1]; in [6]; in [8]; in [9]; in the assay on C33A; in the assay on CASKI) was “inactive” in each case. The Potency entry in the assay on Es-2, with HeLa, in the assay with Hek293T, in the assay on JEG-3, with OV90 and in the assay on PA-1 was “inactive” each time. In addition, the Potency entry in the assay with Tov-21-G and in the assay on Tov112D was “inactive” in each case. The result in assay [2] was inactive. Also, the Potency in assay [3] is 20.5 µM (active); in assay [4], 14.5 µM (active).
Consider `COc1ccc2c(c1)C[C@H](C(=O)Nc1ccc(-c3cn[nH]c3)cc1OCCN(C)C)CO2`, for which the Potency entry in [1], in [10], in assay [5], in [6], in assay [7] and in assay [9] was “inactive” throughout. Moreover, the Potency entry in the assay on C33A, in the assay with CASKI, with Es-2, with Hek293T, in the assay with JEG-3 and in the assay with OV90 was “inactive” each time. The Potency result in the assay with PA-1, with Tov-21-G and in the assay on Tov112D was “inactive” throughout. Further, the outcome in [2] was inactive. The Potency in assay [3] was 0.291 µM (active); in assay [4], 0.164 µM (active).
With `O=C(Nc1ccc(F)cc1)N1CCc2ccccc2C1c1ccc(C(F)(F)F)cc1` (stereo not drawn), the result in assay [2] was inactive. The Potency in assay [3] was 18.3 µM (active); in assay [4], 18.3 µM (active); in assay [7] it was 0.0474 µM (active). Besides, the Potency result (in [10]; in [5]; in assay [6]; in [8]; with C33A; with CASKI) was “inactive” throughout. Moreover, the Potency result with Es-2, in the assay on HeLa, in the assay with Hek293T, with JEG-3, in the assay with OV90 and in the assay on PA-1 was “inactive” throughout. For the same molecule, the Potency result with Tov-21-G and in the assay on Tov112D was “inactive” each time.
With `CCC[C@@H](NC(=O)N1C(=O)C(CC)(CC)[C@@H]1Oc1ccc(C(=O)N2CCN(C)CC2)cc1)c1ccc2c(c1)OCO2`, the Potency result (in assay [1]; in assay [10]; in assay [5]; in assay [6]; in [9]; with C33A) was “inactive” each time. Besides, the Potency result with CASKI, in the assay on Es-2, in the assay with HeLa, in the assay with Hek293T, in the assay with JEG-3 and in the assay with OV90 was “inactive” each time. Also, the Potency entry in the assay on PA-1, with Tov-21-G and with Tov112D was “inactive” in each case. In assay [2], the outcome was inactive.
For the molecule `O=C(c1ccc(F)c(F)c1Nc1ccc(I)cc1F)N1CC(O)([C@@H]2CCCCN2)C1`, the Potency result (in [1]; in assay [5]; in assay [6]; in assay [7]; in assay [8]; in the assay with HeLa) was “inactive” in each case. In addition, the Potency result with JEG-3 and in the assay with PA-1 was “inactive” in each case. Moreover, the result in [2] was inactive. Further, the Potency was 14.8 µM (active) in assay [3]; 14.5 µM (active) and 14.8 µM (active) in [4].
For `C/C=C(/COC(=O)/C(C)=C/C)C(=O)OC/C=C/c1ccc(OC)cc1`, the Potency result (in assay [1]; in assay [5]; in assay [6]; in assay [7]; in assay [9]; in the assay with C33A) was “inactive” throughout. For the same molecule, the Potency result in the assay on CASKI, in the assay with Es-2, with HeLa, in the assay with Hek293T, in the assay on JEG-3 and with OV90 was “inactive” throughout. In the assay with Tov-21-G, the Potency entry is “inactive”. For the same molecule, in assay [2], the result was inactive.

Values taken from PubChem BioAssay (NCATS).
